In PubChem BioAssay AID1851 (National Center for Advancing Translational Sciences (NCATS), 2009):
Hit rate of the full screen: of about 16,000 compounds, about 2,600 (16%) were called active. Inconclusive results (about 20%) are left out. Calls follow the shape of the dose curve; as a rule, active = well fitted curve in the direction sought with a large enough effect; inconclusive = small, poorly fitted or top-dose-only effect, or effect the other way; inactive = no such curve, though single readings can be large or run the other way. These entries were drawn from the full list.

These molecules were tested against Cytochrome P450 2D6 (Homo sapiens) (UniProt P10635) (assay: Cytochrome panel assay with activity outcomes). Conditions: recombinant CYP, pro-luciferin dealkylation, luminescence, p450-cyp2d6; series mostly up to 57.1 µM.
Sequence of Cytochrome P450 2D6 (Homo sapiens) (P10635 whole entry, looked up): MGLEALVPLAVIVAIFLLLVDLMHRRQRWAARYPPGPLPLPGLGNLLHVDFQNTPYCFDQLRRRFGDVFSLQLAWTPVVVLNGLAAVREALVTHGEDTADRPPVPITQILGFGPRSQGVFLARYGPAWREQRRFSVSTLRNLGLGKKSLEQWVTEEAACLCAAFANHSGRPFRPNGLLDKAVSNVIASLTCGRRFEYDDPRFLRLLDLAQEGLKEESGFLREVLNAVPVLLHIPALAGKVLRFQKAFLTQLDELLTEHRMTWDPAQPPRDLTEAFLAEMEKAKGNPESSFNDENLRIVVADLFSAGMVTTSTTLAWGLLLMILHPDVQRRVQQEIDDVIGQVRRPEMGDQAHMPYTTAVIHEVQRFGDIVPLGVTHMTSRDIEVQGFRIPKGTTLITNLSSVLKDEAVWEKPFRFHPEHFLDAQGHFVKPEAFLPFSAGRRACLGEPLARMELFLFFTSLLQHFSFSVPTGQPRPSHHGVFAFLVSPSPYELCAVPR
% is scaled to controls: 0 for no effect and ±100 for the full control effect.

AC50, inactive:
CCN(CC)CCCNC(=O)C1CCC(=O)N(c2ccc(OC)cc2)C1c1ccc(F)cc1 (stereo unspecified)
CCC(CC)C(=O)Nc1cccc(/C(C)=N/NC(=O)c2c(Br)cnn2C)c1
CCOc1nc(N2CCCCC2)nc(-n2cc(-c3ccccc3)nn2)n1
COc1ccc(CCNC(=O)C2CCN(S(=O)(=O)c3cccc4nsnc34)CC2)cc1OC
Cc1ccc(Sc2c([N+](=O)[O-])ncn2C)cc1
O=C(c1ccc(Cl)cc1)N1CCCC(c2ccccc2)=N1
COCCNC(=O)CCn1nc(-c2ccc(Cl)cc2)ccc1=O
c1cncc(CNc2cc(-c3ccoc3)ncn2)c1
CCc1ccc(-c2ccc(C(=O)C(F)(F)F)[nH]2)cc1
Cc1cc(=O)[nH]c(SCC(=O)Nc2nc3c(s2)CCCC3)n1
C/C=C1\C(=O)C[C@@H]2[C@@H]3CCC4=CC(=O)CC[C@@]4(C)[C@H]3CC[C@@]12C
N#Cc1ccc(Oc2nc(C(N)=O)cc(-c3ccccc3)n2)cc1
O=c1[nH]ncn2cccc12
COc1ccc(C(=O)Nc2nc3c(s2)Cc2cc(OC)ccc2-3)cc1
CCOC(=O)N1CCN(C(=O)CSCc2nc(-c3ccccc3F)oc2C)CC1
COc1ccc(C(=O)N2CCC3(CCN(Cc4cc(C(F)(F)F)cc(C(F)(F)F)c4)CC3)CC2)cc1
CC(C)(C)C(=O)Nc1ccnc(-c2cccnc2)n1
CO/N=C(\C(=O)N[C@@H]1C(=O)N2C(C(=O)O)=C(COC(C)=O)CS[C@@H]12)c1csc(N)n1
CCOc1ccc(C(C)=O)cc1N1C(=O)C2C3C=CC(O3)C2C1=O (stereo unspecified)
CN1CCCN(C2C3CC4CC(C3)CC2C4)CC1 (stereo unspecified)
N#Cc1cc2nc(O)c(O)nc2cc1[N+](=O)[O-]
COc1ccc(Oc2ncc3nc(-c4cccs4)c(=O)n(Cc4cccc(OC)c4)c3n2)cc1
CC(C)Nc1nc(NC(C)(C)C)nc(Oc2ccc(=O)n(-c3ccccc3)n2)n1
CC1=NN(c2ccccc2)C(=O)C1
CCCCCCCNS(=O)(=O)c1cccc2c(Cl)cccc12
O=C(Cc1ccccc1)N/N=C\c1ccc(Br)o1
CSc1c(-c2ccccc2)nc2ccc(Cl)cc2c1C(=O)O
C=CCSc1ccsc1C(=O)O
COc1ccc(CCNC(=O)CCN2C(=O)C(C)Oc3ccc(C)cc32)cc1OC (stereo unspecified)
CCOC(=O)C(C)Sc1ncc(OC)c(Sc2ccc(Cl)cc2)n1 (stereo unspecified)
CC(C)C[C@H]1C(=O)N2CCC[C@@H]2[C@]2(O)O[C@](NC(=O)[C@H]3C=C4c5cccc6[nH]c(Br)c(c56)C[C@H]4N(C)C3)(C(C)C)C(=O)N12
COc1ccccc1NC(=S)NNC(=O)c1c(Cl)c(C)nn1C
C/C(=N\NC(=O)c1cccc(C)c1)c1cccc(NC(=O)c2ccco2)c1
O=C(OC(C(=O)NC1CCCC1)c1ccncc1)C1=Cc2ccccc2OC1 (stereo unspecified)
COc1cc2c(cc1OC)C(c1ccc(N)cc1)=NNC(=O)C2
Cc1cc(/C=C2\SC(=S)NC2=O)c(C)n1C
COc1ccc2nc3oc(C(=O)NCc4cccs4)cc3cc2c1
C[N+]1(C)CCC(OC(=O)C(c2ccccc2)c2ccccc2)CC1
CC(C)NC(=O)C(C)n1cccc1C(=O)c1ccccc1 (stereo unspecified)
Cc1ccc(C)c(S(=O)(=O)NC(CC(C)C)C(=O)O)c1 (stereo unspecified)
Nc1nc2c(ncn2COC(CO)CO)c(=O)[nH]1
Brc1ccc(-c2nnc(-c3ccccc3)c(N3CCSCC3)n2)cc1
COc1ccc(NC(=O)c2ccc(-n3cccn3)nc2)c(OC)c1
C[C@@H]1C[C@H]2[C@H]3C[C@@H](F)C4=CC(=O)C=C[C@]4(C)[C@@]3(Cl)[C@@H](O)C[C@@]2(C)[C@@H]1C(=O)COC(=O)C(C)(C)C
Cn1c(=O)n(CCC(=O)O)c2ccccc21
COCCNc1nc(-c2ccccc2C(F)(F)F)nc2ccccc12
COc1ccc(-n2c(CNC(=O)c3cc(OC)c(OC)c(OC)c3)n[nH]c2=S)cc1
Nc1ccc(-c2nc3c(Cl)c(N)ccc3[nH]2)cc1
CC(C)C(NC(=O)C1CCCCC1)C(=O)NC1CCN(Cc2ccccc2)CC1 (stereo unspecified)
CCOc1ccc(C(F)(F)F)cc1NC(C)=O
CCOc1cc(C2NN=C(c3ccccc3)S2)ccc1OCc1ccccc1Cl (stereo unspecified)
Cc1nc(N2CCOCC2)nc(N2CCN(c3ccccc3)CC2)c1[N+](=O)[O-]
COc1ccc(C/C(N)=N/OC(=O)Cc2ccccc2)cc1OC
CCOc1cc(/C=C2/SC(=O)N(CC(=O)N3CCc4ccccc4C3)C2=O)ccc1OCC(=O)O
CN(C)C(=O)c1ccc(-c2ccc3ncnc(N4CCNCC4)c3c2)cc1
CC(C)OCCCN1C(=O)c2ccccc2C1C(=O)NC1CCCCC1 (stereo unspecified)
CC(=O)OCC(=O)[C@@]1(O)CC[C@@H]2[C@H]3CCC4=CC(=O)CC[C@]4(C)[C@]3(F)[C@@H](O)C[C@@]21C
N#CCCn1cc(/C=N/O)c(-c2ccc(Cl)cc2)n1
CC(C)(C)c1cccc(Oc2nn[nH]n2)c1
CCCCCCCCC(=O)N/N=C/c1ccccn1
COc1ccc(CNC(=O)C(c2ccc(C)cc2)N(Cc2cccs2)C(=O)c2ccc3c(c2)OCCO3)cc1 (stereo unspecified)
COc1ccc(-c2nc3cnc(Nc4cccc(OC)c4)nc3n(Cc3cccs3)c2=O)cc1
COc1ccc(NC(=O)Cn2cccc2)c(OC)c1
COC(=O)C1=C(CSc2nncn2C)NC(=O)NC1c1ccc(F)cc1 (stereo unspecified)
COc1ccc(/C=N/NC(=O)c2ccn[nH]2)cc1COc1ccc(F)cc1
COc1ccc(C[C@@](C)(N)C(=O)O)cc1OC
O=C(O)c1nn(-c2ccccc2)ccc1=O
Cn1c(=O)c2[nH]c(-c3ccc(S(=O)(=O)O)cc3)nc2n(C)c1=O
CC(=O)c1ccc(S(=O)(=O)NC(=O)NC2CCCCC2)cc1
CC(C)n1c(N2CCN(C(=O)Nc3ccccc3)CC2)nc2ccccc21
CCCCCSc1nncc(=O)[nH]1
NCCCNCCCCNCCCN
O=C(c1ccco1)N1CCN(c2cc(=O)n(C3CCCCC3)c(=O)[nH]2)CC1

AC50, active:
CCOc1ccccc1CNCCN1CCOCC1 12.6 µM
C[C@H](N)C(=O)OC(C)(C)Cc1ccc(Cl)cc1 12.6 µM
Nc1ccccc1C(=O)/C=C\c1ccc2c(c1)OCO2 3.16 µM
O=C(Nn1cnc2ccccc2c1=O)c1ccc(F)cc1Cl 28.2 µM
C#CCSc1nnc(-c2sc(-c3ccccc3)nc2C)n1C 6.31 µM
COc1ccccc1CN1CCC2(CC1)CCN(C(=O)c1ccco1)CC2 12.6 µM
CCS(=O)(=O)c1ccc(O)c(NC(=O)Nc2ccccc2)c1 4.47 µM
O=C1[C@@H]2C=CC=CC2=NC(=S)N1CCN1CCC(=C(c2ccc(F)cc2)c2ccc(F)cc2)CC1 12.6 µM
c1csc(CNc2nc(-c3ccoc3)nc3ccccc23)c1 3.98 µM
CS(=O)(=O)N1CCC2(CCCN(c3ncccn3)C2)CC1 15.8 µM
CN1[C@H](CC(=O)c2ccccc2)CCC[C@H]1C[C@H](O)c1ccccc1 25.1 µM
C/C(=N/O)c1ccc2cc(Br)c3ccccc3c2c1 0.0251 µM
O=C(CCN1CCN(c2ccccc2F)CC1)Nc1ccccc1F 11.2 µM
COc1cc(CNCCc2ccccc2)ccc1OCC(=O)NC(C)(C)C 3.16 µM

activity, negative = inhibition, inactive:
O=C(O)c1cccnc1Nc1cccc(C(F)(F)F)c1 -1.07% [at 25.6 µM]
Cc1cc2c(cc1C)NC1=C(N2)O[C@H](c2c[nH]c3ccc(COc4ccccc4)cc23)C1=O -9.09% [at 11.4 µM]
Nc1nccc(Nc2ccc(S(N)(=O)=O)cc2)n1 -5.16% [at 11.4 µM]
Cc1cccc2c1Oc1ccccc1[C@@H]2NC(=O)c1ccc([N+](=O)[O-])cc1 13.1% [at 11.4 µM]
COc1cc2ccc(=O)oc2cc1O -3.08% [at 25.6 µM]
CC(=O)/C(=C\c1ccccc1F)C(=O)c1ccccc1 -1.17% [at 11.4 µM]
O=C(N/N=C1/C[C@@H](O)[C@@H](O)[C@@H]2[C@@H]3C(=O)N(Cc4ccc5c(c4)OCO5)C(=O)[C@H]3CC[C@H]12)OCc1ccccc1 -16.9% [at 11.4 µM]
O=C1[C@H]2[C@H]3[C@H](O)[C@H](O)C/C(=N/OC[C@@H](O)COCc4ccco4)[C@H]3CC[C@@H]2C(=O)N1Cc1ccc2c(c1)OCO2 3.67% [at 11.4 µM]
COc1ccc(-c2nc(N)c3ncn([C@H]4O[C@@H](CO)[C@@H](O)[C@@H]4O)c3n2)cc1 1.32% [at 11.4 µM]
